Among all 22,000 compounds or so, about 220 (1%) were called active. The full list was thinned out, with actives kept by preference. A number with no mark means an inactive call. Rule as the data show it: active = inhibition above about 35%; inactive = the rest.
Biological target: Mitogen-activated protein kinase kinase kinase 5 (Homo sapiens) (UniProt Q99683)
Assay: ASK1 kinase inhibitors, primary screen, biochemical, AlphaScreen (AID 1159602);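 also: 0% = median of compound wells and 100% = no enzyme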
Settings: AlphaScreen MKK6 phosphorylation by ASK1, luminescence; at 7.44 µM; stronger effect = higher value

Chain of Mitogen-activated protein kinase kinase kinase 5 (Homo sapiens) (Q99683 whole entry, looked up): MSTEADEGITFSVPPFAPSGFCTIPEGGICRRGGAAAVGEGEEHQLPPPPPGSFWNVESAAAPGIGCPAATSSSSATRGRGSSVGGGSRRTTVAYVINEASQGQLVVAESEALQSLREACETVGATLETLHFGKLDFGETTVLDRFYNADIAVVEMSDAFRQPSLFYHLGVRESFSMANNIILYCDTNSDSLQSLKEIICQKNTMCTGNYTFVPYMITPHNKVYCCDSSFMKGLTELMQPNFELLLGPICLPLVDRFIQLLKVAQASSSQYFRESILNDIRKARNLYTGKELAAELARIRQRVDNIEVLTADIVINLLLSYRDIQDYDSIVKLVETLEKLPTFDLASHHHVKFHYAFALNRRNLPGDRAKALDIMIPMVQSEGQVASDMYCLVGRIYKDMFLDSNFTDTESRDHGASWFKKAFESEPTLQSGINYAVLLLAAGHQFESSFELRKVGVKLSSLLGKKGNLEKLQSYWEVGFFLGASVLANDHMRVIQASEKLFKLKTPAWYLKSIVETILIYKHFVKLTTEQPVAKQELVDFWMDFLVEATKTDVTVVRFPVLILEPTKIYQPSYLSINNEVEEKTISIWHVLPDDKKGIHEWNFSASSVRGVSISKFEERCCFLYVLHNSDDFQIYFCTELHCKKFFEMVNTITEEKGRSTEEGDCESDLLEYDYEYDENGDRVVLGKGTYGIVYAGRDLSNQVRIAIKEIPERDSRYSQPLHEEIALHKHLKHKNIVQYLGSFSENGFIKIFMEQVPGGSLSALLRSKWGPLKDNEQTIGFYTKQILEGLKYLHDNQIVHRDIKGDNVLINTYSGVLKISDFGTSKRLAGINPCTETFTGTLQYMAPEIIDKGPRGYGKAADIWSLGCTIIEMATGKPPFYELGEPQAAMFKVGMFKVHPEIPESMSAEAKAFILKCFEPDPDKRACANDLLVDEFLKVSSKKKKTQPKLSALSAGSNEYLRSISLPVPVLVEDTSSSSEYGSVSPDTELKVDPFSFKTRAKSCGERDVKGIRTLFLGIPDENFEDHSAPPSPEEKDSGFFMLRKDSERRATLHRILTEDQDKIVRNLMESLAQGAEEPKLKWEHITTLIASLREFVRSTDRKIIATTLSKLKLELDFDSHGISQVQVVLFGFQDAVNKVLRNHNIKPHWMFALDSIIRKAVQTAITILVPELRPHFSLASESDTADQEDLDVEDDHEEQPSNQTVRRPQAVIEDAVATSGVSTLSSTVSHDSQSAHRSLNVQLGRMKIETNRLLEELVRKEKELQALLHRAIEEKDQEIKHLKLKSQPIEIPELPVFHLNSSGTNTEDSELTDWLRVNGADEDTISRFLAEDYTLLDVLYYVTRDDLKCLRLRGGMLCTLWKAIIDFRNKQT

| SMILES | inhibition |
| --- | --- |
| CC(=O)Nc1ccc(Nc2nc(N3CCc4ccccc4C3)nc3c2ncn3C(C)C)cc1 | 14% |
| Cc1ccc(C(=O)N2CCCC(Nc3cccc4cncc(C)c34)C2)cc1F (configuration not stated) | -24.3% |
| Cc1cc(NCCO)nc(Nc2nccc3ccccc23)n1 | -10.4% |
| NS(=O)(=O)c1ccc(Nc2nccc(-c3cccc(Cl)c3)n2)cc1 | -4.08% |
| c1cc(-c2cncc(N3CCOCC3)c2)nc(Nc2ccc3c(c2)OCO3)n1 | -4.36% |
| O=C(NCCN1CCOCC1)c1cccc(-c2ccc(N3CCOCC3)nc2)c1 | 1.42% |
| COc1cc2nc(NCc3cccnc3)nc(NCCN3CCOCC3)c2cc1OC | -7.09% |
| c1ccc(CCCNc2nccc(Nc3ccncn3)n2)cc1 | 12.3% |
| Cn1nccc1-c1cc(F)cc(-c2ccnc(Nc3ccc(-n4cnc(N5CCOCC5)n4)cc3)n2)c1 | 21.1% |
| CCN(CC)c1nc(NCc2nc3ccccc3[nH]2)nc(N2CCCC2CO)n1 (configuration not stated) | -6.32% |
| COc1ccc(-c2cc(C(=O)Nc3ccc(N4CCOCC4)cc3)ccn2)cc1 | 11.5% |
| O=C(NCCN1CCOCC1)c1cccc(-n2ncc3cc(Nc4ccccc4F)ccc32)n1 | -7.35% |
| O=C1CCCN1CCCNc1nccc(NC2CCN(Cc3ccccc3)CC2)n1 | -6.87% |
| Cc1cc(NC2CC2)nc(NCCCN2CCCC2=O)n1 | 7.09% |
| FC(F)(F)c1ccc(Cn2cnc3c(NCc4nc5ccccc5[nH]4)nc(N4CCOCC4)nc32)cc1 | -1.96% |
| COc1cc(Nc2nc(N3CCc4ccccc4C3)nc3c2ncn3-c2ccsc2)cc(OC)c1OC | 6.46% |
| COc1ccc(CCNc2cc(NCc3cccnc3)nc(N)n2)cc1 | -6.16% |
| COc1cc2nc(Nc3ncccn3)nc(Nc3cc(OC)c(OC)c(OC)c3)c2cc1OC | 14.3% |
| COc1ccc(CNc2nc(-c3cccc(OC(F)(F)F)c3)nc3c2ncn3C(C)C)cc1 | -11.1% |
| c1ccc(CCNc2nccc(Nc3ccncn3)n2)cc1 | 1.01% |
| COc1ccc(CCNc2cc(-c3ccc(OC)cc3)nc(N)n2)cc1 | -5.04% |
| COc1cc2nc(Nc3ccc4ncccc4c3)nc(Nc3ccc(NC(C)=O)cc3)c2cc1OC | 35.6% (active) |

Source: PubChem BioAssay AID1159602 (The Scripps Research Institute Molecular Screening Center, 2016)
